Among the data in PubChem BioAssay (NCATS) are Potency, outcome and activity change, negative = inhibition values, retold here.

Results filed as inconclusive are left out. Entries that show only a call come without a potency. Calls of active or inactive are those of the source. Calls come from the whole dose curve; as a rule, active = well fitted inhibition curve with a large enough effect; inconclusive = small, poorly fitted or top-dose-only effect; inactive = flat fitted curve, though single readings scatter.
Note: nearly all actives have a fitted effect of over 65% in size.

Phospholipid hydroperoxide glutathione peroxidase GPX4 (Homo sapiens), sequence (P36969 whole entry, looked up): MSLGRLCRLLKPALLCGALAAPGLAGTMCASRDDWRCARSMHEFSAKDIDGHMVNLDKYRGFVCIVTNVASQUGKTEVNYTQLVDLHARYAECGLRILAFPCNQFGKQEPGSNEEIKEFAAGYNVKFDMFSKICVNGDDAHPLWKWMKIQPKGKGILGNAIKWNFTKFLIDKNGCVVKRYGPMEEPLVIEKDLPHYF

In one experiment the target is Glutathione peroxidase 1 (Homo sapiens) (UniProt P07203). As to the kind of experiment: Primary qHTS Assay for Inhibitors of Recombinant Selenoprotein Glutathione Peroxidase 1 (GPX1) (AID 1845191). As to conditions: recombinant GPX1, GR-coupled NADPH fluorescence, 15 min; series mostly up to 48.8 µM. The method, boiled down: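 NADPH consumption tracked by fluorescence at 340/450 nm between t=0 and t=15 min, room temperature. Final mix: 10 nM GPX1, 100 nM glutathione reductase, 1 mM GSH, 0.5 mM NADPH, 0.5 mM cumene hydroperoxide, 0.01% BSA; 30 min compound–enzyme preincubation.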
Glutathione peroxidase 1 (Homo sapiens), sequence (P07203 whole entry, looked up): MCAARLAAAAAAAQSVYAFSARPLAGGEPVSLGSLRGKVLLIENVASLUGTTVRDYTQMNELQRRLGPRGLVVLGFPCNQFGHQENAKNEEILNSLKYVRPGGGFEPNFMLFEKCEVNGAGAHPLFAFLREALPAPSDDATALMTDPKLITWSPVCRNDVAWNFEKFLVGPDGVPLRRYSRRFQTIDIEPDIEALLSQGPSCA
On the technique in general: In qHTS, concentration-response curves come from the screen itself.
For `Cc1nc2ccc(Oc3ccc(F)cc3)cc2c(=O)n1C[C@H]1CCCN(C(C)C)C1`, the Potency entry is “inactive”. Still for that read-out and setting: to `COC(=O)C12C(=O)C(C)=C(O)C1(C)C(C)=CC1C3(CO)CCC(O)C(C)(C)C3CCC12C` (stereo not drawn) belongs “inactive”.

As for `CC[C@H](CO)Nc1nc(NCc2ccc(-c3ccccn3)cc2)c2ncn(C(C)C)c2n1`, the Potency result was “inactive”. For the compound `CC1OC(OC2C(O)C(OC3CCC4(C)C(CCC5(C)C4CC=C4C6CC(C)(COC7OC(CO)C(O)C(O)C7O)CC(O)C6(C)CCC45C)C3(C)C)OC(C(=O)O)C2O)C(O)C(O)C1OC1OCC(O)C(O)C1O` (stereo not drawn), the Potency result is “inactive”. As to `CCCN1CCN(c2ccc(C(=O)NC3(C(=O)NCC#N)CCCCC3)cc2)CC1`, the Potency entry is “inactive”. On to `CC(C)=CC/C=C(\C)[C@H]1CC[C@]2(C)[C@@H]1[C@H](O)C[C@@H]1[C@@]3(C)CC[C@H](O)C(C)(C)[C@@H]3[C@@H](O[C@@H]3O[C@H](CO)[C@@H](O)[C@H](O)[C@H]3O)C[C@]12C`, for which the Potency entry was “inactive”. On to `Cn1cc(S(=O)(=O)c2ccc(Cl)cc2)c2cccc(N3CCNCC3)c21`, for which the Potency entry is “inactive”.

`COC(=O)C1=CO[C@@H](O[C@@H]2O[C@H](CO[C@@H]3O[C@H](COC(=O)/C=C/c4cc(OC)c(O)c(OC)c4)[C@@H](O)[C@H](O)[C@H]3O)[C@@H](O)[C@H](O)[C@H]2O)[C@@H]2C(CO)=CC[C@H]12`: the Potency result is “inactive”. Regarding `C/C=C1\[C@H](OC2OC(COC3OC(CO)C(O)C(O)C3O)C(O)C(O)C2O)OC=C(C(=O)OC)[C@H]1CC(=O)OCCc1ccc(O)cc1` (stereo partly drawn), the Potency entry was “inactive”. Regarding `C=CC(=O)N1CCN(C(=O)CNc2cc(I)c(Cl)cc2O)CC1`, the Potency entry is “inactive”. The same measure, in the same setting: to `Cc1cc(OCc2nc(-c3ccccc3Cl)cs2)ccc1OCC(=O)O` belongs “inactive”; to `CC[C@H](C)[C@H](NC(=O)[C@H]([C@@H](C)CC)N(C)C(C)=O)C(=O)N[C@H](C(=O)N[C@@H](CC(C)C)C(=O)[C@@]1(C)CO1)[C@@H](C)O`, “inactive”. Still for that read-out and setting: next, `C=CC1C(OC2OC(CO)C(O)C(O)C2O)OC=C(C(=O)OC)C1CC1CC(=O)CC(CCc2ccc(O)cc2)O1` (stereo not drawn): “inactive”. Same read-out and setting: to `CC(=O)OC1C(O)CC2(C)C(CCC(C)C23Cc2c(O)cc(CO)c(C=O)c2O3)C1(C)C` (stereo not drawn) belongs “inactive”. Regarding `O=C(C(c1ccccc1)c1ccccc1)N1CCN(CC(O)COc2cccc3ncccc23)CC1` (stereo not drawn), the Potency entry is “inactive”.

In the case of `C=C1C(=O)OC2C1CCC(=C)C1CC(OC(C)=O)C(=C)C12` (stereo not drawn), the Potency entry was “inactive”.

For `COC(=O)N1CCC(n2ncc3c(N4CCOCC4)nc(-c4ccc(NC(=O)Nc5ccc(CO)cc5)cc4)nc32)CC1`, the Potency entry was “inactive”. Same read-out and setting: next, `CCC(O)C(C)C1CCC(C(C)C(=O)O)O1` (stereo not drawn): “inactive”. Consider `CC(=O)OC1/C(C)=C/C(=O)C(OC(C)=O)C(C)(C)/C=C/C(C)C(=O)C2(OC(C)=O)CC(C)C(OC(=O)c3ccccc3)C12` (stereo not drawn), for which the Potency entry is “inactive”. Still for that read-out and setting: next, `C=C(C(=O)O)C1CCC2(C)CCC(O)C(=C)C2C1` (stereo not drawn): “inactive”.

Take `CC1CCC2(CO)C(C(=O)O)=CCCC2C1(C)CCc1ccoc1` (stereo not drawn): the Potency entry was “inactive”. Regarding `CNC(=O)c1ccccc1Nc1cc(Nc2ccc(N3CCOCC3)cc2OC)ncc1C(F)(F)F`, the Potency result was “inactive”. `COC1CC(O[C@H]2CC[C@@]3(C)C(CCC4C3[C@H](OC(C)=O)[C@@H](OC(=O)/C=C/c3ccccc3)[C@]3(C)C(C(C)=O)CC[C@]43O)C2)OC(C)C1OC1CC(OC)C(OC2CC(OC)C(OC3OC(C)C(OC4OC(CO)C(O)C(O)C4O)C(OC)C3O)C(C)O2)C(C)O1` (stereo partly drawn): the outcome is “inactive [at 9.52 µM]”. For `C[C@@H]1O[C@@H](O[C@@H]2CO[C@@H](O[C@H]3CC[C@@]4(C)C(CC[C@]5(C)C4CC=C4[C@@H]6CC(C)(C)CC[C@]6(C(=O)O[C@@H]6O[C@H](CO)[C@@H](O)[C@H](O)[C@H]6O)CC[C@]45C)[C@]3(C)CO)[C@H](O)[C@H]2O[C@@H]2O[C@H](CO)[C@@H](O)[C@H](O)[C@H]2O)[C@H](O)[C@H](O)[C@H]1O` (stereo partly drawn), the Potency entry was “inactive”.

On to `CC(=O)O[C@@](C)(C(=O)/C=C/C(C)(C)O)[C@H]1[C@H](O)C[C@@]2(C)[C@@H]3CC=C4[C@@H](C=C(O)C(=O)C4(C)C)[C@]3(C)C(=O)C[C@]12C`, for which the Potency result is “inactive”. Turning to `COc1cc2c(cc1O)CC[C@H]1[C@@H]2CC[C@]2(C)[C@H](O)CC[C@@H]12`, the Potency entry was “inactive”. Same read-out and setting: to `COC(=O)C[C@H]1[C@]2(C)C3=C(C)[C@H](c4ccoc4)C[C@H]3O[C@@H]2[C@H](OC(C)=O)C2[C@](C)(C(=O)OC)C=CC(=O)[C@@]21C` (stereo partly drawn) belongs “inactive”.

The target of another experiment is Phospholipid hydroperoxide glutathione peroxidase GPX4 (Homo sapiens) (UniProt P36969). As to the kind of experiment: Primary qHTS Assay for Inhibitors of Recombinant Selenoprotein Glutathione Peroxidase 4 (GPX4) (AID 1845192). The note with it: recombinant GPX4, GR-coupled NADPH fluorescence, 15 min; series mostly up to 50 µM. In short, it runs like this:
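NADPH consumption followed by fluorescence at 340/450 nm, t=0 and after 15 min at room temperature. Reaction started with cumene hydroperoxide (0.5 mM final) after 30 min compound–GPX4 preincubation; final 200 nM GPX4, 100 nM GR, 1 mM GSH, 0.5 mM NADPH.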
For `CC/C=C/CC1=C(CCCCC(CCC(=O)O)OC(C)=O)CCC1=O` (stereo not drawn), the Potency entry is “inactive”.

On to `Cc1cc2c(F)c(Oc3ncnn4cc(OCC(C)O)c(C)c34)ccc2[nH]1` (stereo not drawn), for which the Potency result is “inactive”.

Take `COC1C(=O)CCC2(CO2)C1(O)C1(C)OC1CC=C(C)C` (stereo not drawn): the Potency result is “inactive”. On the same count and under the same terms, to `C[C@@H]1CC[C@]2(C(=O)OC3OC(CO)C(O)C(O)C3O)CC[C@]3(C)C(=CCC4[C@@]5(C)CC[C@H](O)[C@](C)(C(=O)O)C5CC[C@]43C)C2[C@]1(C)O` (stereo partly drawn) belongs “inactive”.

As to `O=C(O)/C=C/c1ccc(O)c(O[C@@H]2O[C@H](CO)[C@@H](O)[C@H](O)[C@H]2O)c1`, the Potency entry is “inactive”. As for `C=C1C(=O)OC2/C=C(\CO)CC/C=C(\C=O)CC(OC(=O)CC(C)C)C12` (stereo not drawn), the Potency entry is “inactive”. Consider `CC(=O)OC[C@]12[C@H](OC(C)=O)C(=O)[C@@H]3[C@@H](OC(C)=O)[C@@]14O[C@@]3(C)COC(=O)c1cccnc1[C@@H](C)[C@H](C)C(=O)O[C@@H]([C@H](O)[C@@H]2OC(C)=O)[C@]4(C)O`, for which the Potency result is “inactive”.

On to `COc1c2c(c(C)c3c1C(=O)OC3)OC1(C)CC(O)C34OC(OC)(CC(OC(C)=O)C3(C)C1C2)OC4(C)C` (stereo not drawn), for which the Potency entry is “inactive”. On the same count and under the same terms, next, `CC1OC(OC2CCC3(C)C(CCC4(C)C3CC=C3C5CC(C)(C)CCC5(C(=O)OC5OC(CO)C(O)C(O)C5O)CCC34C(=O)O)C2(C)C)C(O)C(O)C1O` (stereo not drawn): “inactive”. On the same count and under the same terms, next, `O=C(c1cccc(Cl)c1F)N1CCN(Cc2cccc(Nc3nccs3)n2)CC1`: “inactive”. On the same count and under the same terms, to `CN(C)c1ccc2c(c1)OC(N)=C(C#N)C2c1cccc(C(F)(F)F)c1` (stereo not drawn) belongs “inactive”; to `CC(C)S(=O)(=O)N[C@H]1CCOC[C@@H]1c1ccc(-c2ccc(C#N)s2)cc1`, “inactive”; to `Cc1nc2ccc(Oc3ccc(F)cc3)cc2c(=O)n1C[C@H]1CCCN(C(C)C)C1`, “inactive”. With `COC(=O)C12C(=O)C(C)=C(O)C1(C)C(C)=CC1C3(CO)CCC(O)C(C)(C)C3CCC12C` (stereo not drawn), the Potency result was “inactive”. On the same count and under the same terms, next, `CC[C@H](CO)Nc1nc(NCc2ccc(-c3ccccn3)cc2)c2ncn(C(C)C)c2n1`: “inactive”.

`CC1OC(OC2C(O)C(OC3CCC4(C)C(CCC5(C)C4CC=C4C6CC(C)(COC7OC(CO)C(O)C(O)C7O)CC(O)C6(C)CCC45C)C3(C)C)OC(C(=O)O)C2O)C(O)C(O)C1OC1OCC(O)C(O)C1O` (stereo not drawn): the Potency entry was “inactive”. Same read-out and setting: next, `CCCN1CCN(c2ccc(C(=O)NC3(C(=O)NCC#N)CCCCC3)cc2)CC1`: “inactive”; `CC(C)=CC/C=C(\C)[C@H]1CC[C@]2(C)[C@@H]1[C@H](O)C[C@@H]1[C@@]3(C)CC[C@H](O)C(C)(C)[C@@H]3[C@@H](O[C@@H]3O[C@H](CO)[C@@H](O)[C@H](O)[C@H]3O)C[C@]12C`: “inactive”. Same read-out and setting: next, `Cn1cc(S(=O)(=O)c2ccc(Cl)cc2)c2cccc(N3CCNCC3)c21`: “inactive”; `COC(=O)C1=CO[C@@H](O[C@@H]2O[C@H](CO[C@@H]3O[C@H](COC(=O)/C=C/c4cc(OC)c(O)c(OC)c4)[C@@H](O)[C@H](O)[C@H]3O)[C@@H](O)[C@H](O)[C@H]2O)[C@@H]2C(CO)=CC[C@H]12`: “inactive”; `C/C=C1\[C@H](OC2OC(COC3OC(CO)C(O)C(O)C3O)C(O)C(O)C2O)OC=C(C(=O)OC)[C@H]1CC(=O)OCCc1ccc(O)cc1` (stereo partly drawn): “inactive”. The same measure, in the same setting: to `C=CC(=O)N1CCN(C(=O)CNc2cc(I)c(Cl)cc2O)CC1` belongs “inactive”. Turning to `Cc1cc(OCc2nc(-c3ccccc3Cl)cs2)ccc1OCC(=O)O`, the Potency result was “inactive”. On to `CC[C@H](C)[C@H](NC(=O)[C@H]([C@@H](C)CC)N(C)C(C)=O)C(=O)N[C@H](C(=O)N[C@@H](CC(C)C)C(=O)[C@@]1(C)CO1)[C@@H](C)O`, for which the Potency entry was “inactive”. The same measure, in the same setting: next, `C=CC1C(OC2OC(CO)C(O)C(O)C2O)OC=C(C(=O)OC)C1CC1CC(=O)CC(CCc2ccc(O)cc2)O1` (stereo not drawn): “inactive”; `CC(=O)OC1C(O)CC2(C)C(CCC(C)C23Cc2c(O)cc(CO)c(C=O)c2O3)C1(C)C` (stereo not drawn): “inactive”. The same measure, in the same setting: to `O=C(C(c1ccccc1)c1ccccc1)N1CCN(CC(O)COc2cccc3ncccc23)CC1` (stereo not drawn) belongs “inactive”; to `C=C1C(=O)OC2C1CCC(=C)C1CC(OC(C)=O)C(=C)C12` (stereo not drawn), “inactive”.

For `COC(=O)N1CCC(n2ncc3c(N4CCOCC4)nc(-c4ccc(NC(=O)Nc5ccc(CO)cc5)cc4)nc32)CC1`, the Potency entry is “inactive”. Same read-out and setting: to `CCC(O)C(C)C1CCC(C(C)C(=O)O)O1` (stereo not drawn) belongs “inactive”; to `CC(=O)OC1/C(C)=C/C(=O)C(OC(C)=O)C(C)(C)/C=C/C(C)C(=O)C2(OC(C)=O)CC(C)C(OC(=O)c3ccccc3)C12` (stereo not drawn), “inactive”; to `C=C(C(=O)O)C1CCC2(C)CCC(O)C(=C)C2C1` (stereo not drawn), “inactive”. As for `CC1CCC2(CO)C(C(=O)O)=CCCC2C1(C)CCc1ccoc1` (stereo not drawn), the Potency result was “inactive”.

As for `CNC(=O)c1ccccc1Nc1cc(Nc2ccc(N3CCOCC3)cc2OC)ncc1C(F)(F)F`, the Potency result was “inactive”. In the case of `COC1CC(O[C@H]2CC[C@@]3(C)C(CCC4C3[C@H](OC(C)=O)[C@@H](OC(=O)/C=C/c3ccccc3)[C@]3(C)C(C(C)=O)CC[C@]43O)C2)OC(C)C1OC1CC(OC)C(OC2CC(OC)C(OC3OC(C)C(OC4OC(CO)C(O)C(O)C4O)C(OC)C3O)C(C)O2)C(C)O1` (stereo partly drawn), the activity change, negative = inhibition is -9.21% [at 9.73 µM] (inactive). With `C[C@@H]1O[C@@H](O[C@@H]2CO[C@@H](O[C@H]3CC[C@@]4(C)C(CC[C@]5(C)C4CC=C4[C@@H]6CC(C)(C)CC[C@]6(C(=O)O[C@@H]6O[C@H](CO)[C@@H](O)[C@H](O)[C@H]6O)CC[C@]45C)[C@]3(C)CO)[C@H](O)[C@H]2O[C@@H]2O[C@H](CO)[C@@H](O)[C@H](O)[C@H]2O)[C@H](O)[C@H](O)[C@H]1O` (stereo partly drawn), the Potency entry was “inactive”.
